What all share (experiment): DAPPL (digital affinity profiling via proximity ligation, sequencing); 10 mM Tris-HCl pH 7.5, 50 mM NaCl, 1 mM DTT, 4% glycerol, room temperature, 30 min; GST-TFs on glutathione beads, 16-mer random dsDNA library, 0.1% formaldehyde crosslink after washing; high values mean tight binding
Details in all cases: protein: recombinant; tags: N-terminal GST; dsDNA, one strand shown

The target in one assay is T1, FLI1 (Homo sapiens, UniProt Q01543 1-452).
T1 sequence: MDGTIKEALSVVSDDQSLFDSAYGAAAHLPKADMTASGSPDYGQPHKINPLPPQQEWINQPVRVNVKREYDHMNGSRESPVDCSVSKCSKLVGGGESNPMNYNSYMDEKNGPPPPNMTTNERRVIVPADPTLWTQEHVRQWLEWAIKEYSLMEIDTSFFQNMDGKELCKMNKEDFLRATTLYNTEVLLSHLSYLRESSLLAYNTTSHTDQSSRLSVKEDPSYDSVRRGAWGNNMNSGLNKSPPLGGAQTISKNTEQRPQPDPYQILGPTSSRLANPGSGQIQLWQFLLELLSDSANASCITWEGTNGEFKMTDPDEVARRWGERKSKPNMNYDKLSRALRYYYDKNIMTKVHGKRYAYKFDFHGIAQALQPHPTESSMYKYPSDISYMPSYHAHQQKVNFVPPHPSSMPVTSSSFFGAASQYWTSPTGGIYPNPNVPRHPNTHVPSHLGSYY
The essentials:
(§1)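 Pools of DNA-barcoded human transcription factors, expressed in yeast as GST fusions on glutathione beads and combined with a tag-only sample, were incubated with 200 nmole of a 16-mer random double-stranded DNA library. Incubation took 30 min at room temperature in Tris/NaCl/DTT/glycerol buffer and was followed by washing, 0.1% formaldehyde crosslinking, proximity ligation (BsaI/T4 ligase, 1 h, 37 °C), PCR amplification and sequencing on an Illumina NextSeq500. Binding signal is the ratio of a hexamer's read frequency for a factor to its frequency for the tag-only sample.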

A further assay concerns the target T2, ELK1 (Homo sapiens, UniProt P19419 1-428).
T2 sequence: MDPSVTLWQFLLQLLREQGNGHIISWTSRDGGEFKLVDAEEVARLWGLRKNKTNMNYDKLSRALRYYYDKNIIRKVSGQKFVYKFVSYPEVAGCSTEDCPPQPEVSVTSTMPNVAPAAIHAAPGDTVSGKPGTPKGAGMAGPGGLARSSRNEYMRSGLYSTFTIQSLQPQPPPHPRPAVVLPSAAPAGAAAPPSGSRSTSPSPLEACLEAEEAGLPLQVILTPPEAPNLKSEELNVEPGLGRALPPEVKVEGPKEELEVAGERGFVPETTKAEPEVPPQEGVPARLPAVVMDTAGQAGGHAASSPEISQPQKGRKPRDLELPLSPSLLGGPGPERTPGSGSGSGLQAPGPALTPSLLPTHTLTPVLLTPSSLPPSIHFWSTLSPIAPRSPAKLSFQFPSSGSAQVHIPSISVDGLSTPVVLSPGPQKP
The essentials: as §1

For another assay, the target named is T3, GABPA (Homo sapiens, UniProt Q06546 1-454).
T3 sequence: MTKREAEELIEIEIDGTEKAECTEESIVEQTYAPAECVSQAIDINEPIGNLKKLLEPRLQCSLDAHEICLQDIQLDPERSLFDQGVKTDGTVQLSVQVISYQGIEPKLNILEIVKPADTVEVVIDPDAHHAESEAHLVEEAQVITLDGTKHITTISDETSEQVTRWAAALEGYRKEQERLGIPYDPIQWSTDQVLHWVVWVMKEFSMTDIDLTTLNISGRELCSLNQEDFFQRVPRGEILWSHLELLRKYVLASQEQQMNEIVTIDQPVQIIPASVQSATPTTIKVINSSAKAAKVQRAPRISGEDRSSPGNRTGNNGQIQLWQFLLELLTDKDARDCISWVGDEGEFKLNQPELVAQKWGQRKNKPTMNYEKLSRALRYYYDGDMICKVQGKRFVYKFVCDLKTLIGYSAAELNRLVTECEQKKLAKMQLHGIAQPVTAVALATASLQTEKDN
The essentials:
as §1

The next assay deals with T4, ERG (Homo sapiens, UniProt P11308 1-479).
T4 sequence: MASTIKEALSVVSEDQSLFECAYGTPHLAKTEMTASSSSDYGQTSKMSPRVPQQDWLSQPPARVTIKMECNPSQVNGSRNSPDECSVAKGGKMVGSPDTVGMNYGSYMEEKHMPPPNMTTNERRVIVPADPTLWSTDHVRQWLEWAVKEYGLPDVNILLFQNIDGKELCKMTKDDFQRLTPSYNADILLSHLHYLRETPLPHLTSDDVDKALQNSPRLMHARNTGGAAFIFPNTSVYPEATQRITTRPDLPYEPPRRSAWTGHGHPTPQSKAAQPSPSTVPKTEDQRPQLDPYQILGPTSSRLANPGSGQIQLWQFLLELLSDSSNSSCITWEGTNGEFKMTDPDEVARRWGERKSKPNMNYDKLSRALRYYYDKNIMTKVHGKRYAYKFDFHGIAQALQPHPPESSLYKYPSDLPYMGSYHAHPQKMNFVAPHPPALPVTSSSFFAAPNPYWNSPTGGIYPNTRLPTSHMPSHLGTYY
In outline:
as §1

A further assay deals with ELF1 (Homo sapiens, UniProt P32519 1-619). In outline: as §1
Another assay addresses T5, EHF (Homo sapiens, UniProt Q9NZC4 1-300).
T5 sequence: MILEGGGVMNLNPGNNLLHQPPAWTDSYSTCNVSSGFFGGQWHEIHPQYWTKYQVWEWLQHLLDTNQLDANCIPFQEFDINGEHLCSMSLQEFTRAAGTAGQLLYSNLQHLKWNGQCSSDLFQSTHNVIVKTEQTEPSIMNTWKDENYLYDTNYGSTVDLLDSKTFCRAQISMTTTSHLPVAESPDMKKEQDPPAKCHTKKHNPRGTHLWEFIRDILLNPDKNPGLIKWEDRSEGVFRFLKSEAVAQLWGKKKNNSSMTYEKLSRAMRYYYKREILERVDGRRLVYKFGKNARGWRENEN
The essentials:
as §1

The target of a further assay is SPI1 (Homo sapiens, UniProt P17947 1-270). In outline:
as §1

In the next assay the target is SPIB (Homo sapiens, UniProt Q01892 1-262). The essentials: as §1
A further assay addresses ETV5 (Homo sapiens, UniProt P41161 1-510). In outline:
as §1

The target in a further assay is T6, SPIC (Homo sapiens, UniProt Q8N5J4 1-248).
T6 sequence: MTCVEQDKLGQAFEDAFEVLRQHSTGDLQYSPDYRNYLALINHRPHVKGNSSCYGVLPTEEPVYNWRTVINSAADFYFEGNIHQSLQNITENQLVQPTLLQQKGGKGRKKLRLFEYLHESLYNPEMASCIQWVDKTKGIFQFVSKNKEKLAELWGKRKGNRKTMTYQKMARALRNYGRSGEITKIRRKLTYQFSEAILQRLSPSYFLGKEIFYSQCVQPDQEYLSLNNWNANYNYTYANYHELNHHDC
The essentials: as §1

The target in a further assay is ELF4 (Homo sapiens, UniProt Q99607 1-663). In outline:
as §1

The target of a further assay is ETV1 (Homo sapiens, UniProt P50549 1-477). The essentials:
as §1

A further assay has as its target T7, ETS2 (Homo sapiens, UniProt P15036 1-469).
T7 sequence: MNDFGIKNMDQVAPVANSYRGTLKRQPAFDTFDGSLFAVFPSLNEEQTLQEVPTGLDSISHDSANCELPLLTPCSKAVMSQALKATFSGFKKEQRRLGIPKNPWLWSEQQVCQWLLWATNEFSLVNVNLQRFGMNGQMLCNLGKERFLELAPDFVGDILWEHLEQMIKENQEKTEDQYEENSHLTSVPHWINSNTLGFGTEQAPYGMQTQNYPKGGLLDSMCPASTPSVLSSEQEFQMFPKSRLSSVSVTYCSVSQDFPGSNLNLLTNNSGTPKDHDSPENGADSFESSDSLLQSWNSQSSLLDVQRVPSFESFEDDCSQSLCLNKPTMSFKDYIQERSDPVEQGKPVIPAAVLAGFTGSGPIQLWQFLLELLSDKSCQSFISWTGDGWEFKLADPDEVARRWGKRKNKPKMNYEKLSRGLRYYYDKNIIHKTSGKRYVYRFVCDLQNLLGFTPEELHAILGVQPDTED
In outline:
as §1

For a further assay, the target named is T8, SPDEF (Homo sapiens, UniProt O95238 1-335).
T8 sequence: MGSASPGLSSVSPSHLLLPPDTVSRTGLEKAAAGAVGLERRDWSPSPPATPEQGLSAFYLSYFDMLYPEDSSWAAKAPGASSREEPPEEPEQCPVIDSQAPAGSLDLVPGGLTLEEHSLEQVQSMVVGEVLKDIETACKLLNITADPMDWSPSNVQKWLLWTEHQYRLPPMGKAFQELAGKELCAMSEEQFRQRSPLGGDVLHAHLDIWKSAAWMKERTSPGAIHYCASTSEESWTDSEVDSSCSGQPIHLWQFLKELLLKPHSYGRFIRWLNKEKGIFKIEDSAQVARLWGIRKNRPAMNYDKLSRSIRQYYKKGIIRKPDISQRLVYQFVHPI
In outline: as §1

For a further assay, the target named is T9, ELF5 (Homo sapiens, UniProt Q9UKW6-2 1-255).
T9 sequence: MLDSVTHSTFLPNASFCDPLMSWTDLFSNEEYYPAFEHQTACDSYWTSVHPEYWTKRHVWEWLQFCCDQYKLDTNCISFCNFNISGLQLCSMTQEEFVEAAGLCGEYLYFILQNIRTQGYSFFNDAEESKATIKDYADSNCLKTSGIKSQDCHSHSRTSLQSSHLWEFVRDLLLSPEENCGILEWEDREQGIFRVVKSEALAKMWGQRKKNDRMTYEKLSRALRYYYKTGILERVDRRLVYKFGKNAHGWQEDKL
In outline: as §1

A further assay addresses T10, ETV3 (Homo sapiens, UniProt P41162-2 1-143).
T10 sequence: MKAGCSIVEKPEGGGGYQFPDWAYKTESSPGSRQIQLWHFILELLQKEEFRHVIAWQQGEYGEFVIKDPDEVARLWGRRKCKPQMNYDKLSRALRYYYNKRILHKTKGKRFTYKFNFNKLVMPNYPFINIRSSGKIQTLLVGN
The essentials:
as §1

Another assay deals with ETV6 (Homo sapiens, UniProt P41212 1-452). The essentials: as §1
ETV6, sequence (P41212 whole entry): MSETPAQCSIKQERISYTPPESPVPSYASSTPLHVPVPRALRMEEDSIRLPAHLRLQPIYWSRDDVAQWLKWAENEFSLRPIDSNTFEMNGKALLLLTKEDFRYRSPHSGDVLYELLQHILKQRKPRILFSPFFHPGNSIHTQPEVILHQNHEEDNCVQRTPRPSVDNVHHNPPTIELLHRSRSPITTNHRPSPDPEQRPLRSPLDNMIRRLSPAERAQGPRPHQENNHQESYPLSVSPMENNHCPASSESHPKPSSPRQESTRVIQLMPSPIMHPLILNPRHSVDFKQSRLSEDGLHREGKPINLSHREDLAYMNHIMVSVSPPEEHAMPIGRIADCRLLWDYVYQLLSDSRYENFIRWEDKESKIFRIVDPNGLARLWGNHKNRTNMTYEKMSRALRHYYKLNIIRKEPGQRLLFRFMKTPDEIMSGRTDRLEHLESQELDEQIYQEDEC

ELF4, sequence (Q99607 whole entry): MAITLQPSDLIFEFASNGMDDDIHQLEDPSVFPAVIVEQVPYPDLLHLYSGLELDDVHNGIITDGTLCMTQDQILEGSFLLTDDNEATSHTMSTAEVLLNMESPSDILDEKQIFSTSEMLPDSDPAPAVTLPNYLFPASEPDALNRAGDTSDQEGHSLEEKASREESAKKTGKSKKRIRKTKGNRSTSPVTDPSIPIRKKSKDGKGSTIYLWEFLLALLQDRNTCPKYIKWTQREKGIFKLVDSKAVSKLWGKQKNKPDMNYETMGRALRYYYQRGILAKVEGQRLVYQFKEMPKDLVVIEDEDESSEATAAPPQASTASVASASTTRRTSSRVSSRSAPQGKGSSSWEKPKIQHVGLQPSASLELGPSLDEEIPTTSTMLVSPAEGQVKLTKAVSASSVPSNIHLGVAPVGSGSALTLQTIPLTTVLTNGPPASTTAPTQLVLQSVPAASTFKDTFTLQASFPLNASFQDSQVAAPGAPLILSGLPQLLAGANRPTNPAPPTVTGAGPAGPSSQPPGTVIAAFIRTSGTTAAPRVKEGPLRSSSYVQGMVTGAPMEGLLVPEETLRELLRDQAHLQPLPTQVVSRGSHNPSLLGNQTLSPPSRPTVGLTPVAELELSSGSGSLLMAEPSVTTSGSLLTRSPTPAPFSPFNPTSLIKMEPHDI
SPIB, sequence (Q01892 whole entry): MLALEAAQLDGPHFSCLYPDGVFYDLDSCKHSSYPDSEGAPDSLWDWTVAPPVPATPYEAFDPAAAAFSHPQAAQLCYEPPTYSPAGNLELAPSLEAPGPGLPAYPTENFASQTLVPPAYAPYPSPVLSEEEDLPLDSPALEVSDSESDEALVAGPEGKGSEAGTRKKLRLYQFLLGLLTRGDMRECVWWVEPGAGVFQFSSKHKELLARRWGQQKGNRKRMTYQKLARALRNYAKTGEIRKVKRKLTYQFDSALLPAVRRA
ELF1, sequence (P32519 whole entry): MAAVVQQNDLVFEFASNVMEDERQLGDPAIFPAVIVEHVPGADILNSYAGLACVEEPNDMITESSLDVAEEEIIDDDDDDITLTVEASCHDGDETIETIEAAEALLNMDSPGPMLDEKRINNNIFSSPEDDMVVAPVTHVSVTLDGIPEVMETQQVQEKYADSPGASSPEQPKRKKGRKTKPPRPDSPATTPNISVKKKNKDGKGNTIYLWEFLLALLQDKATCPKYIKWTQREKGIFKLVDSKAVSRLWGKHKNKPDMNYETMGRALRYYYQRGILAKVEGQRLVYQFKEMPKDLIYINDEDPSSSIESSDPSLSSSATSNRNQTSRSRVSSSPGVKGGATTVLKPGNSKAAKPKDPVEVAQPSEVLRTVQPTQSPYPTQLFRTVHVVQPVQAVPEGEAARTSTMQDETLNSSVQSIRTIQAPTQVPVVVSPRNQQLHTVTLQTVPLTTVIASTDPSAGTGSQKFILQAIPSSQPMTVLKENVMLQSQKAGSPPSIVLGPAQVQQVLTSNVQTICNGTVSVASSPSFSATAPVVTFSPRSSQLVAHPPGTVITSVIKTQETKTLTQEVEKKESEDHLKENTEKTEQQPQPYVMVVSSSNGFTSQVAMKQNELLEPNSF
ETV5, sequence (P41161 whole entry): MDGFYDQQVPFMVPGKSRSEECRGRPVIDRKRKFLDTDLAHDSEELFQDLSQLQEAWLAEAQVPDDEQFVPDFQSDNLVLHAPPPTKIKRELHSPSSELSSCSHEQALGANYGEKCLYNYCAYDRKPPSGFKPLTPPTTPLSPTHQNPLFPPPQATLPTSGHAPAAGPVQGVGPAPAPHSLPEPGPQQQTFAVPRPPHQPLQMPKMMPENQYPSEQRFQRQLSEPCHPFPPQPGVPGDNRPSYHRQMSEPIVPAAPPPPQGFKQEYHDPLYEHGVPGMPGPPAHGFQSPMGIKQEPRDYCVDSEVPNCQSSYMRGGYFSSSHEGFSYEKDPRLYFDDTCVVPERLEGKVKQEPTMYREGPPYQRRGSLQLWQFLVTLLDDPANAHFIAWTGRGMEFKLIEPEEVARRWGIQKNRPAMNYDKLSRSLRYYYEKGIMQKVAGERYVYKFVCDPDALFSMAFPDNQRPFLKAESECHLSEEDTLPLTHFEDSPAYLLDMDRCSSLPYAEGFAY
ETV1, sequence (P50549 whole entry): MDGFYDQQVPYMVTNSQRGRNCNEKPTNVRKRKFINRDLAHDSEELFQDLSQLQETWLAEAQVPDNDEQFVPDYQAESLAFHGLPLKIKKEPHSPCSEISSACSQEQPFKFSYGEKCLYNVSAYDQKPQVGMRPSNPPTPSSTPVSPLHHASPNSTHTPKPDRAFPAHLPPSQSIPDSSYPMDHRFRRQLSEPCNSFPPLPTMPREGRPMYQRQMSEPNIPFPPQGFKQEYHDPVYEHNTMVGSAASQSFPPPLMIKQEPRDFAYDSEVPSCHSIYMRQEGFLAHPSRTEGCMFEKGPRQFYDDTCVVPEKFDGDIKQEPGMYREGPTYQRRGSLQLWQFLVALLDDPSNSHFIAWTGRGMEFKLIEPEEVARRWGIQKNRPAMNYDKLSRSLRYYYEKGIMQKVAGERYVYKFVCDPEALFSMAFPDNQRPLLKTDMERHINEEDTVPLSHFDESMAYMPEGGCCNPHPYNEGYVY

AGTGTC: the binding signal with FLI1 is 1.01 fold enrichment (6-mer frequency, TF over GST control); with ELK1, 1.07 fold enrichment (6-mer frequency, TF over GST control); in the assay with GABPA, 1.07 fold enrichment (6-mer frequency, TF over GST control); in the assay with ERG, 1.08 fold enrichment (6-mer frequency, TF over GST control); with ELF1, 1.06 fold enrichment (6-mer frequency, TF over GST control); in the assay with EHF, 1.14 fold enrichment (6-mer frequency, TF over GST control). Further, the binding signal in the assay with SPI1 was 1.16 fold enrichment (6-mer frequency, TF over GST control); in the assay with SPIB, 1.01 fold enrichment (6-mer frequency, TF over GST control); with ETV5, 1.06 fold enrichment (6-mer frequency, TF over GST control); with SPIC, 1.11 fold enrichment (6-mer frequency, TF over GST control); with ELF4, 1.07 fold enrichment (6-mer frequency, TF over GST control); with ETV1, 1.02 fold enrichment (6-mer frequency, TF over GST control). The binding signal with ETS2 was 1.09 fold enrichment (6-mer frequency, TF over GST control); with SPDEF it was 1.05 fold enrichment (6-mer frequency, TF over GST control); with ELF5 it was 1.15 fold enrichment (6-mer frequency, TF over GST control); in the assay with ETV3, 1.07 fold enrichment (6-mer frequency, TF over GST control); in the assay with ETV6 it was 1.01 fold enrichment (6-mer frequency, TF over GST control).

The record behind these values is PMC7862700, “An all-to-all approach to the identification of sequence-specific readers for epigenetic DNA modifications on cytosine”.
